Test results as given in PubChem BioAssay (NCI).
This is part of a sample that, as a whole, favours compounds with a hit. Of some 79,000 tested, about 15% had one in any assay. The source made the active and inactive calls. Cut-off read from the data, not from the text of the source: active = growth inhibition above about 70%; inactive = the rest.

How the values were obtained:
[1] = NCI Yeast Anticancer Drug Screen. Data for the rad52 strain (AID 147);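 note: 0% = growth of vehicle-treated control cultures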; settings: S. cerevisiae rad52 mutant growth inhibition, active compounds read high
In short: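 The repair-mutant yeast strain was incubated with compounds, then growth was read and inhibition derived relative to vehicle.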

[2] = NCI Yeast Anticancer Drug Screen. Data for the wt1 strain (AID 149);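 note: 0% = growth of vehicle-treated wt1 cultures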; settings: S. cerevisiae wt1 strain (SPY 50644) growth inhibition, active compounds read high
In short: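 wt1 yeast, compound-treated; % growth inhibition vs vehicle control.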

[3] = NCI Yeast Anticancer Drug Screen. Data for the rad50EPP+ strain (AID 151);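 note: 0% = growth of vehicle-treated control cultures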; settings: S. cerevisiae rad50 mutant strain, active compounds read high
In short: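 Vehicle-normalised growth inhibition; rad50EPP+ yeast strain, altered in DNA damage repair, compound-treated.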

[4] = NCI Yeast Anticancer Drug Screen. Data for the rad50 strain (AID 155);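 note: 0% = growth of vehicle-only cultures of the same strain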; settings: S. cerevisiae rad50 strain growth inhibition, active compounds read high
In short: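 Genetically altered yeast (DNA repair pathway); compound treatment; growth inhibition vs vehicle ctrl.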

[5] = NCI Yeast Anticancer Drug Screen. Data for the mec2-1 strain (AID 157); settings: S. cerevisiae mec2-1 strain, active compounds read high
In short: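 Mutant yeast (mec2-1) grown with compound; growth inhibition relative to vehicle control reported.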

[6] = NCI Yeast Anticancer Drug Screen. Data for the rad14 strain (AID 159);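 note: 0% = growth of vehicle-treated control cultures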; settings: S. cerevisiae rad14 strain growth inhibition, active compounds read high
In short: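 Test compounds were applied to a repair-deficient yeast strain. Its growth was then compared with that of cultures given vehicle alone, and inhibition was expressed relative to those controls.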

[7] = NCI Yeast Anticancer Drug Screen. Data for the sgs1 mgt1 strain (AID 161);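 note: 0% = growth of cultures given vehicle only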; settings: S. cerevisiae sgs1 mgt1 strain, active compounds read high
In short: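 Yeast cells carrying a defined DNA-repair defect were exposed to test compounds. Growth inhibition was measured relative to vehicle-treated controls.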

[8] = NCI Yeast Anticancer Drug Screen. Data for the CLN2oe strain (AID 163);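 note: 0% = growth of vehicle-only control cultures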; settings: S. cerevisiae CLN2oe strain, active compounds read high
In short: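 Compounds are applied to yeast harbouring a defined cell-cycle control change; reduced growth compared with vehicle-treated controls gives the value.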

[9] = NCI Yeast Anticancer Drug Screen. Data for the cln2 rad14 strain (AID 165);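 note: 0% = growth equal to vehicle treated cultures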; settings: S. cerevisiae cln2 rad14 strain, active compounds read high
In short: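 Readout is yeast growth inhibition versus vehicle-treated controls, using a strain with cln2 and rad14 alterations exposed to compound.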

[10] = NCI Yeast Anticancer Drug Screen. Data for the bub3 strain (AID 167); settings: S. cerevisiae bub3 mutant strain, active compounds read high
In short: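 Yeast carrying a defined mutation is treated with each compound, and growth is compared with that of vehicle-exposed cells to give inhibition.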

[11] = NCI Yeast Anticancer Drug Screen. Data for the wt2 strain (AID 169);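 note: 0% = growth of vehicle-treated yeast cultures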; settings: S. cerevisiae wt2 strain growth inhibition, active compounds read high
In short: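 Against vehicle-treated controls, the growth of yeast exposed to each compound was compared, and the inhibition was recorded.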

[12] = NCI Yeast Anticancer Drug Screen. Data for the mlh1 strain (AID 171);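 note: 0% = growth of vehicle-treated control cultures of the same strain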; settings: S. cerevisiae mlh1 strain growth inhibition, active compounds read high
In short: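 Measured: yeast growth. Reference: vehicle-treated controls. Organism: strain with a defined alteration affecting DNA damage repair or cell cycle control, treated with compound.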

[13] = NCI Yeast Anticancer Drug Screen. Data for the sgs1 strain (AID 173);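 note: 0% = growth of vehicle-only control cultures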; settings: S. cerevisiae sgs1 mutant, active compounds read high
In short: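 Each compound was added to cultures of the altered yeast strain. Growth was recorded, and inhibition was derived by comparison with vehicle controls.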

[14] = NCI Yeast Anticancer Drug Screen. Data for the mlh1 rad18 strain (AID 175); settings: S. cerevisiae mlh1 rad18 strain growth inhibition, active compounds read high
In short: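 Genetically defined yeast (DNA repair-deficient) exposed to compounds; growth inhibition determined relative to vehicle.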

[15] = NCI Yeast Anticancer Drug Screen. Data for the rad18 strain (AID 177); settings: S. cerevisiae rad18 mutant growth inhibition, active compounds read high
In short: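 Vehicle-treated cultures served as the baseline for scoring compound-induced growth inhibition in DNA-repair-mutant yeast.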

[16] = at 5.0 µM (retest, dose inferred, filed as 0.5)
[17] = at 50.0 µM (retest, dose inferred, filed as 5.0)

Measured: growth inhibition

Cc1c2cc[n+](CCO)cc2c(C)c2c1[nH]c1ccc(O)cc12
active: [1]; at 11.0 µM 80% | [1]; at 33.0 µM 91% | [1]; at 100.0 µM 91% | [3]; at 100.0 µM 83% | [4]; at 11.0 µM 89% | [4]; at 33.0 µM 94% | [4]; [17] 93% | [4]; at 50.0 µM 80.5% | [4]; at 100.0 µM 95% | [14]; at 50.0 µM 72.6%
inactive: [1]; at 1.2 µM 25% | [1]; at 3.7 µM 53% | [2]; at 1.2 µM 8% | [2]; at 3.7 µM 12% | [2]; at 11.0 µM 1% | [2]; at 33.0 µM 11% | [2]; at 100.0 µM 13% | [3]; at 1.2 µM 25% | [3]; at 3.7 µM 57% | [3]; at 11.0 µM 59% | [3]; at 33.0 µM 68% | [4]; at 1.2 µM 35% | [4]; at 3.7 µM 68% | [4]; [16] 47% | [5]; at 1.2 µM 22% | [5]; at 3.7 µM 28% | [5]; [16] 15% | [5]; at 11.0 µM 30% | [5]; at 33.0 µM 48% | [5]; [17] 36% | [5]; at 50.0 µM 36.7% | [5]; at 100.0 µM 52% | [6]; at 1.2 µM 4% | [6]; at 3.7 µM 9% | [6]; at 11.0 µM 3% | [6]; at 33.0 µM 19% | [6]; at 100.0 µM 29% | [7]; [16] 12% | [7]; [17] 35% | [7]; at 50.0 µM -1.6% | [8]; at 1.2 µM -11% | [8]; at 3.7 µM -32% | [8]; at 11.0 µM -17% | [8]; at 33.0 µM -9% | [8]; at 100.0 µM 3% | [9]; [16] 13% | [9]; [17] 15% | [9]; at 50.0 µM 7.55% | [10]; at 1.2 µM 6% | [10]; at 3.7 µM 9% | [10]; [16] 7% | [10]; at 11.0 µM 10% | [10]; at 33.0 µM 24% | [10]; [17] 33% | [10]; at 50.0 µM 1.35% | [10]; at 100.0 µM 28% | [11]; at 1.2 µM -8% | [11]; at 3.7 µM -6% | [11]; at 11.0 µM -4% | [11]; at 33.0 µM -9% | [11]; at 100.0 µM -10% | [12]; at 1.2 µM 25% | [12]; at 3.7 µM 32% | [12]; at 11.0 µM 41% | [12]; at 33.0 µM 42% | [12]; at 100.0 µM 47% | [13]; at 1.2 µM 18% | [13]; at 3.7 µM 19% | [13]; at 11.0 µM 17% | [13]; at 33.0 µM 25% | [13]; at 100.0 µM 42% | [14]; [16] 13% | [14]; [17] 36% | [15]; at 1.2 µM 20% | [15]; at 3.7 µM 20% | [15]; at 11.0 µM 19% | [15]; at 33.0 µM 40% | [15]; at 100.0 µM 49%
